Test results: PubChem BioAssay AID686979 (National Center for Advancing Translational Sciences (NCATS), 2013)
Values joined by “and” are separate entries in the source; they are usually repeats but may differ in a detail not shown here. Equal entries are not always repeated. In all, about 420,000 compounds went through this assay and about 50,000 (12%) were called active. Another 26% or so got no clear call; they are omitted. Calls follow the shape of the dose curve; as a rule, active = well fitted inhibition curve with a large enough effect; inconclusive = small, poorly fitted or top-dose-only effect; inactive = flat fitted curve, though single readings scatter. Shown is part of a subset that was picked to be rich in actives. A call without a number means that no potency is given here. A structure can be active in one record and inactive in another.

Experiment: qHTS for Inhibitors of human tyrosyl-DNA phosphodiesterase 1 (TDP1): qHTS in cells in presence of CPT; also: nearly all actives have a fitted effect of over 55% in size
Settings: chicken DT40 Tdp1-/-;hTDP1 cells + 20 nM CPT, ATP luminescence, 48 h; series mostly up to 46.2 µM
Procedure, shortened: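 Chicken DT40 Tdp1-/- cells complemented with human TDP1, 400 cells/well, exposed to compounds plus 20 nM camptothecin for at least 48 h at 37 C; viability read as ATP content by CellTiter-Glo luminescence.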
Potency is read from the fitted curve at half-maximal effect.

Compound | Potency
O=C(O)C1=C[C@H](c2cccs2)C[C@H](OCCCCO)O1 | inactive
Cc1ccnc(SCC(=O)Nc2cccc(S(=O)(=O)N3CCOCC3)c2)n1 | inactive
CC1(C(=O)OCC(=O)Nc2ncc(Cl)cc2Cl)CC1(Cl)Cl (stereo not given) | inactive
CNC(=O)C[C@H]1C(=O)N(c2ccc(OC)cc2)C[C@@H]1Cc1ccccc1 | inactive
CC(=O)N1c2ccc(S(=O)(=O)N3CCC(C(=O)NC4CCCCC4C)CC3)cc2CC1C (stereo not given) | inactive
COC(=O)c1cc(CNC(=O)CC(C)c2ccccc2)ccc1OC (stereo not given) | inactive
COc1ccccc1OCc1nc2ccccc2s1 | inactive
CSCCC(NS(=O)(=O)c1ccc2c(c1)oc(=O)n2C)C(=O)NCc1ccccc1 (stereo not given) | inactive
Clc1ccc(C[n+]2cc(-c3ccccc3)n3c2CCC3)cc1 | 2.91 µM (active)
O=C(CCc1ccccc1)NCc1cccnc1 | inactive
COc1cc(C(=O)N2CCN(C3CCC(C)CC3)CC2)cc(OC)c1OC (stereo not given) | inactive
COc1ccc(CC(=O)Nc2nc(-c3ccc(F)c(F)c3)cs2)cc1OC | 10.3 µM (active)
O=C(COc1ccccc1F)NC1CC1 | inactive
COc1ccccc1OCc1nnc(SCC(N)=O)n1-c1ccccc1 | inactive
O=C(CNC(=O)c1ccccc1F)OCC(=O)c1c[nH]c2ccccc12 | inactive
N#Cc1c(NC(=O)C2CCCO2)sc2c1CCCCC2 (stereo not given) | inactive
O=C(c1c(F)cccc1F)N1CCN(c2ncc(Br)cn2)CC1 | inactive
C=CCn1c(CCc2ccc(OC(C)C)cc2)n[nH]c1=S | inactive
Cc1ccc(CNC(=O)c2c(-c3ccccc3)noc2C)cc1 | inactive
N#Cc1c(NCCO)ccc([N+](=O)[O-])c1NCCO | inactive
COc1ccc(NC(=O)c2cc(=O)[nH]c3ccccc23)cc1S(=O)(=O)N1CCOCC1 | inactive
COc1ccc(CNC(=O)CN2C(=O)NC3(CCCc4sccc43)C2=O)cc1 (stereo not given) | inactive
CCCCNC(=O)C(=O)c1ccccc1NC(C)=O | inactive
CC(C)NC(=O)N1CCN(c2ccncc2S(=O)(=O)N2CCCCC2)CC1 | inactive
COc1ccc(CCNC(=S)NC(=O)/C=C/c2ccc(C)cc2)cc1OC | inactive
CC(C)CNS(=O)(=O)c1ccc(C(=O)Nc2ccc3c(c2)OCO3)cc1 | inactive
O=C1c2ccccc2C(O)N1Cc1ccccc1 (stereo not given) | inactive

Compound | Potency
CCC(=O)N1CCc2cc(S(=O)(=O)CCC(=O)N3CCN(c4ccccc4F)CC3)ccc21 | inactive
COc1ccc2occ(C(=O)c3ccc(N=C(C)N(C)C)cc3)c2c1 | 16.4 µM (active)
CCOc1ccc(CN2CCNC(=O)C2CC(=O)NCCCC2CCCC2)cc1 (stereo not given) | 16.4 µM (active)
COCc1[nH][nH]c(=O)c1C=Nc1ccc(F)cc1F | inactive
Cn1c(Nc2ccccc2)cc(=O)n(C)c1=O | inactive
CC(=O)c1c(C)[nH]c(C(=O)N2CCN(S(=O)(=O)c3ccc(F)c(F)c3)CC2)c1C | 0.231 µM (active)
CCOC(=O)c1ccc(NC(=O)c2csc3c2CCCCC3)cc1 | 25.9 µM (active)
CC(C)N(C(=O)CSc1nc(COc2ccccc2)nc2ccccc12)C(C)C | 23.1 µM (active)
O=C(NCCc1ccc(Cl)cc1)C1CC(=O)N(C2CCCCC2)C1 (stereo not given) | inactive
C=CCNC(=S)NNC(=O)c1ccc(Br)o1 | inactive
CC(C)(C)Nc1c(N)c(=O)oc2ccccc12 | inactive
O=S(=O)(c1cccc2nonc12)N1CCN(c2cccc(Cl)c2)CC1 | inactive
NC(Cc1ccc(F)cc1)c1csc(Nc2nncc3ccccc23)n1 (stereo not given) | 4.11 µM (active)
COCCCn1c(SCC(=O)Nc2oc(C)c3c(C)n[nH]c(=O)c23)nc2sc3c(c2c1=O)CCC3 | inactive
CC1(C)C2CCC13CS(=O)(=O)NC3C2 (stereo not given) | inactive
Cc1ccccc1OCC(=O)Nc1c(C(=O)Nc2ccccc2F)oc2ccccc12 | inactive
COc1ccc(N2CCN(C(=O)c3ccc4c(Cl)c5c(nc4c3)CCCC5)CC2)cc1 | inactive and 20.6 µM (active)
CC(=O)c1cccc(Nc2ccc3cc(S(=O)(=O)N4CCC(C)CC4)ccc3n2)c1 | 18.4 µM (active)
CSCCC(C(=O)NC1=NCCS1)N1C(=O)c2ccccc2C1=O (stereo not given) | inactive
O=C(O)c1ccccc1C(=O)NC1=NN(c2ccccc2)CC1 | inactive
Cn1c2c(c(=O)n(C)c1=O)C(c1cccc(F)c1)C(C#N)=C(N)O2 (stereo not given) | inactive
CC1(c2nnc(-c3ccncc3)o2)CC(c2cccnc2)=NO1 (stereo not given) | inactive
CC12CCCCC1=CC(=O)CC2 (stereo not given) | inactive
COc1cccc(C(=O)Nc2ccc3nc4n(c(=O)c3c2)CCCCC4)c1 | 20.6 µM (active)
O=C(NCCS(=O)(=O)N1CCN(c2ccc(F)cc2)CC1)c1ccccc1Br | inactive
CC(=O)OC(COc1ccc(F)cc1)Cn1cnc2ccccc21 (stereo not given) | inactive
Cc1nn(C)c(Oc2ccc(Cl)cc2)c1C=O | inactive

Compound | Potency
CCN(C(=O)COC(=O)c1ccccc1O)c1cccc2ccccc12 | inactive
COc1ccc(C(=O)CN2C(=O)NC3(CCc4ccccc43)C2=O)c(OC)c1 (stereo not given) | inactive
CCOC(=O)COc1ccc([N+](=O)[O-])cc1 | inactive
CCCC(=O)N1CCN(c2nc3c(OC)ccc(C)c3s2)CC1 | inactive
COc1ccc(C(=O)OCC(=O)NCC2CCCCC2)cc1S(=O)(=O)N1CCCc2ccccc21 | inactive
COC(=O)c1ccc(CN2C(=O)NC(c3ccccc3)(c3ccccc3)C2=O)o1 | inactive
Cc1n[nH]c(=O)n1-c1ccc(C(C)C)cc1 | inactive
CSc1ncccc1C(=O)Nc1cccc(S(=O)(=O)N2CCOCC2)c1 | inactive
COc1ccccc1S(=O)(=O)NCc1ccc(C(=O)N(C)Cc2ccc(F)cc2)cc1 | 20.6 µM (active)
O=C(NCCCN1CCCCCC1)C1CC(=O)N(C2CCCC2)C1 (stereo not given) | inactive
CC1CN(Cc2ccccc2)C(=S)NC1=O (stereo not given) | inactive
CCOC(=O)c1cc2n(c1N)-c1ccccc1C2=O | inactive
CS(=O)(=O)NC(=O)CCC/C=C\C[C@H]1C(=O)C[C@@H](O)[C@@H]1/C=C/[C@H](O)COc1ccccc1 | inactive
COc1ccc(S(=O)(=O)N2CCN(CC(=O)N3CCNC3=O)CC2)cc1OC | inactive
Cc1cc(Cl)ccc1C(=O)C1CCCN(C(=O)c2ccc3c(c2)OCO3)C1 (stereo not given) | 10.3 µM (active)
O=C(NC(=S)N1CCc2ccccc21)c1ccco1 | inactive
COc1ccc(Cl)cc1NC(=O)C1CC(=O)N(c2ccc(F)cc2)C1 (stereo not given) | inactive
CC1CCN(S(=O)(=O)c2ccc3ncn(CC(=O)N(C)C4CCCCC4)c(=O)c3c2)CC1 | inactive
O=S(=O)(c1ccccc1)c1nc(-c2ccccc2F)oc1NCc1cccnc1 | inactive
Cc1ccc(-n2c(SCC(=O)NCCC3=CCCCC3)nc3n[nH]c(C)c3c2=N)cc1Cl | 11.6 µM (active)
CC(=O)N1c2ccc(S(=O)(=O)N3CCCC(C(=O)Nc4cccc(F)c4)C3)cc2CC1C (stereo not given) | 11.6 µM (active)
CN(CC(=O)NCCN1CCOCC1)S(=O)(=O)c1ccc(F)cc1 | inactive
CC1=C(C(=O)OCc2ccc(C)cc2)C(c2c(Cl)cccc2Cl)CC(=O)N1 (stereo not given) | inactive
CCOc1ccc(NC(=O)CCC(=O)NNC(=O)NC2CCCCC2)cc1 | inactive
Brc1c(CSc2nncc3ccccc23)nc2ccccn12 | inactive
O=C(c1cc(C(F)(F)F)cc(C(F)(F)F)c1)N1CCC[C@@]2(CCN(c3ccccn3)C2)C1 | 16.4 µM (active)
CC(CNC(=O)c1nnc(Cc2cccc(F)c2)o1)c1ccccc1 (stereo not given) | inactive

Compound | Potency
CCN1CCN(C(c2ccc(C)cc2)c2c(O)cc(C)n(Cc3ccco3)c2=O)CC1 (stereo not given) | inactive
CC(C)CN1CCC1(C)C(=O)Nc1ccc(OC(F)F)cc1 (stereo not given) | inactive
COCCNC(=S)N1CCN(C)CC1 | inactive
CNC(=S)N/N=C/c1cn(Cc2ccc(C)cc2)c2ccccc12 | 18.4 µM (active)
O=C(c1cccc(-n2cccc2)c1)N1CCN(S(=O)(=O)c2ccc(F)cc2)CC1 | inactive
Cc1ccc(CN(CC(=O)NC2CCCCC2)C(=O)c2csnn2)cc1 | inactive
NC(=O)c1ccc(-c2csnn2)cc1 | inactive
COc1ccc(NS(=O)(=O)c2ccc(NC(=O)c3ccc(N(C)S(C)(=O)=O)cc3)cc2)cc1 | 8.2 µM (active)
O=C(CSc1nc(O)c(Cc2ccccc2)c(=O)[nH]1)Nc1nc2c(s1)CCCC2 | inactive
c1ccc(CNc2ncnc3[nH]ncc23)cc1 | 20.6 µM (active)
O=C(Nc1nc2ccc([N+](=O)[O-])cc2s1)c1ccc(S(=O)(=O)N2CCCc3ccccc32)cc1 | 4.61 µM (active)
Cc1ccc(CN2CCC(CNC(=O)c3cnn(-c4ccccc4Cl)c3C3CCN(C(=O)OC(C)(C)C)CC3)CC2)cc1 | 5.8 µM (active)
COCCCNC(=O)CN1C(=O)CSc2ccc(S(=O)(=O)N3CCOCC3)cc21 | inactive
CNC[C@H]1OCc2cnnn2CCCC(=O)N([C@H](C)CO)C[C@@H]1C | inactive
CCC(=O)N1CCC(C)(C(=O)Nc2cc(OC)c(OC)c(OC)c2)C1 (stereo not given) | inactive
CC(=O)c1c(C)[nH]c(C(=O)OCC(=O)NCCC(C)C)c1C | inactive
O=C1COc2ccc(C(=O)COC(=O)CCOc3ccccc3)cc2N1 | inactive
COC(=O)c1sc(=S)n(-c2ccc(Cl)cc2)c1C | inactive
CCS(=O)(=O)N1CCC(n2c(C)nc3cccnc32)CC1 | inactive
COCCCn1cc(CN2CC(N(C)C)CS2(=O)=O)nn1 (stereo not given) | inactive
COc1ccc(-c2nnc(SC(C)C(=O)NC3CC3)o2)cc1 (stereo not given) | inactive
CN(Cc1ccccc1)S(=O)(=O)c1nnc(NC(=O)c2ccccc2F)s1 | inactive
CCOC(=O)C1CCN(C(=O)c2ccc3c(=O)n4nc(Nc5ccccc5CC)sc4nc3c2)CC1 | 13 µM (active)
O=C(CN1CCN(c2ccccc2O)CC1)NC(=O)NCc1ccccc1 | inactive
